Results reported in PubChem BioAssay AID602323 (The Scripps Research Institute Molecular Screening Center, 2012).
Unmarked numbers belong to inactive results. Calls of active or inactive are those of the source. The rule behind the calls is not given here.

What follows are molecules tested on 80kDa SH (assay: serine hydrolase inhibition in mouse brain membranes, late-stage follow-up, selectivity assay for DAGLb inhibitor project, biochemical, gel-based competitive ABPP, fluorescence, set 2 (AID 602323)). Settings: mouse brain membrane, at 1 µM, hits give high values.

Structure (SMILES) | inhibition
O=C(c1ccc(-c2ccc(-c3cn(C(=O)N4CCCCC4Cc4ccccc4)nn3)cc2)cc1)N1CCCCC1 (centres undefined) | 40%
O=C(N1CCCCC1Cc1ccccc1)n1cc(-c2ccc(-c3cccc(CO)c3)cc2)nn1 (centres undefined) | 10%
COc1ccccc1-c1ccc(-c2cn(C(=O)N3CCCCC3Cc3ccccc3)nn2)cc1 (centres undefined) | 0%
O=C(N1CCCCC1Cc1ccccc1)n1cc(-c2ccc(-c3ccoc3)cc2)nn1 (centres undefined) | 20%
O=C(N1CCCCC1Cc1ccccc1)n1cc(-c2cccc(-c3ccccc3)c2)nn1 (centres undefined) | 0%
O=C(N1CCCCC1Cc1ccccc1)n1cc(-c2ccc(OC(F)(F)F)cc2)nn1 (centres undefined) | 20%
O=C(N1CCCCC1Cc1ccccc1)n1cc(-c2ccc(-c3ccccc3C(F)(F)F)cc2)nn1 (centres undefined) | 0%
Cc1ccccc1-c1ccc(-c2cn(C(=O)N3CCCCC3Cc3ccccc3)nn2)cc1 (centres undefined) | 0%
O=C(N1CCCCC1Cc1ccccc1)n1cc(-c2ccc(-c3ccccc3CO)cc2)nn1 (centres undefined) | 5%
O=C(c1ccc(-c2cn(C(=O)N3CCCCC3Cc3ccccc3)nn2)cc1)N1CCCCC1 (centres undefined) | 20%
O=C(N1CCCCC1Cc1ccccc1)n1cc(-c2ccc(-c3ccc(OC(F)(F)F)cc3)cc2)nn1 (centres undefined) | 0%
O=C(N1CCCCC1Cc1ccccc1)n1cc(-c2ccc(-c3cccc(C(F)(F)F)c3)cc2)nn1 (centres undefined) | 0%
CC(C)CN(CCc1ccccc1)C(=O)n1cc(-c2ccc(OC(F)(F)F)cc2)nn1 | 80% (active)
CC(C)(C)OC(=O)NCCCCCN(CCc1ccccc1)C(=O)n1cc(-c2ccc(OC(F)(F)F)cc2)nn1 | 80% (active)
O=C(N1CCCCC1Cc1ccccc1)n1cc(-c2ccc(-c3ccc(C(F)(F)F)cc3)cc2)nn1 (centres undefined) | 0%
O=C(N1CCCCC1Cc1ccccc1)n1cc(-c2ccc(-c3ccccc3Cl)cc2)nn1 (centres undefined) | 0%
O=C(N1CCCCC1Cc1ccccc1)n1cc(-c2ccc(-c3ccc4c(c3)OCO4)cc2)nn1 (centres undefined) | 0%
O=C(N1CCCCC1Cc1ccccc1)n1ncc(-c2ccc(OC(F)(F)F)cc2)n1 (centres undefined) | 50% (active)
O=C(N1CCCCC1Cc1ccccc1)n1cc(-c2cc(F)cc(F)c2)nn1 (centres undefined) | 80% (active)
O=C(N1CCCCC1Cc1ccccc1)n1ncc(C(O)(c2ccccc2)c2ccccc2)n1 (centres undefined) | 20%
O=C(N1CCCCC1Cc1ccccc1)n1cc(-c2ccc(-c3ccccc3OC(F)(F)F)cc2)nn1 (centres undefined) | 10%
O=C(N1CCCCC1Cc1ccccc1)n1cc(-c2ccccc2-c2ccccc2)nn1 (centres undefined) | 80% (active)
O=C(N(CCc1ccccc1)Cc1ccco1)n1cc(-c2ccc(OC(F)(F)F)cc2)nn1 | 80% (active)
O=C(N1CCCCC1Cc1ccccc1)n1cc(-c2ccc(Br)cc2)nn1 (centres undefined) | 50% (active)
